HIF-2a inh – HIF-2a reporter inhibitors, primary screen, luminescence, 786-0 RCC cells. AID 624352, 2012. inhibition, % at 18.8 µM. 360,000 compounds, 0.72% hits. 786-0 RCC cells HIF-2a reporter, luciferase luminescence, overnight;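 active = inhibition of the luminescence signal of 40% or more relative to plate controls, in a single-dose primary screen at 18.75 µM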
Peg3 prom inh-1 – Peg3 promoter-driven luciferase inhibitors, primary screen, cell-based, HeLa, luciferase luminescence; HeLa PEG-Prom luciferase reporter, overnight; inhibition, % at 20 µM; 360,000 compounds, 1.7% hits;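 active = inhibition of at least 50% at 20 µM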
KKLEB cytotox – cytotoxicity in KKLEB CF airway cells, primary screen, cytotoxicity control for CF NF-kB inhibitor project, cell-based, uHTS, fluorescence assay plates; KKLEB CF airway cells viability, ATPlite luminescence, overnight; stronger effect = lower value; cells stimulated with P. aeruginosa culture filtrate; activity change (cytotoxicity), % at 5 µM; 360,000 compounds, 0.36% hits; AID 602141, 2011;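 active = corrected activity change at or below -50% at 5 µM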
Shn3 inh set2 – reduction of Shn3 3'UTR firefly luciferase signal, primary screen, Schnurri-3 inhibitor project, cell-based, Clone20 osteoblasts, set 2. Clone20 osteoblast Shn3 3'UTR firefly luciferase, 24 h. 360,000 compounds, 0.52% hits. inhibition, % at 12.5 µM. AID 588674, 2011;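 active = mean inhibition of at least 75% with every replicate also reaching 75%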;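 note: 0% = median of neutral control wells and 100% = pilot-screen positive control compound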
TRPM1 prom inh – inhibitors of MITF-dependent TRPM1 promoter reporter, primary screen, cell-based, SK-MEL-5, single point, luciferase | SK-MEL-5 TRPM1 promoter luciferase, 24 h | inhibition, % at 12.5 µM | AID 488899, 2010 | 330,000 compounds, 0.83% hits;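 active = mean inhibition across replicates of 60% or more, whatever share of single replicates reaches that level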
CF NFkB block – inhibitors of PAF-induced NF-kB signaling, primary screen, cell-based, GFP fluorescence, uHTS | 360,000 compounds, 0.86% hits | KKLEB NF-kB-GFP reporter, GFP fluorescence overnight | inhibition, % at 5 µM;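 active = at least 50% inhibition at 5 µM, scaled per plate between neutral and stimulator controls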;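 note: PAF is a Pseudomonas aeruginosa culture filtrate used as stimulus; plate controls were PAF-stimulated DMSO wells for no effect and unstimulated DMSO wells for full effect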
Peg3 prom inh-2 – Peg3 promoter reporter inhibitors, retest, confirmation, cell-based, HeLa, luciferase reporter, single concentration | shares compounds with Peg3 prom inh-1 | HeLa PEG-Prom luciferase reporter, luminescence, overnight | inhibition, % at 20 µM | 1,300 compounds, 84% hits | AID 602417, 2012;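 active = at 20 µM dose, 40% or more inhibition averaged across four replicates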
Numbers without * were called inactive; . = not tested or not shown. Compounds with a hit are over-represented: about 2.8% of the library has one in this group of screens.

SMILES	HIF-2a inh	Peg3 prom inh-1	KKLEB cytotox	Shn3 inh set2	TRPM1 prom inh	CF NFkB block	Peg3 prom inh-2
Cc1cc(C)nc(NC(=S)NC(=O)c2ccccc2F)n1	-82.9	-52.2	10.4	1.1	.	-18.8	.
COc1cccc2c(SCC(=O)N/N=C/c3ccc(O)c(O)c3)cc(C)nc12	0.1	22.2	-11.1	9.2	-6.9	15.5	.
CCOC(=O)c1cc2c(=O)n3ccccc3nc2n(CCOC)c1=NC(=O)c1c(-c2c(F)cccc2Cl)noc1C	29.8	53.2*	-7.9	31.1	0.8	-30.0	29.8
CCOc1ccc(-n2c(C)c(C(=O)OC)c3cc(O)ccc32)cc1	17.6	15.4	-0.4	-0.1	-2.1	23.6	.
CCCNC(=O)c1ccc2c(=O)c(O)c(-c3ccc(C)cc3)[nH]c2c1	32.4	26.6	-5.8	-77.6	40.3	21.7	.
CC(C)N1C/C(=C/c2ccsc2)C(=O)/C(=C/c2ccsc2)C1	29.5	103.3*	8.2	-53.1	100.8*	-53.5	35.4
CCCOC(=O)c1cccc(Nc2nc(-c3cccnc3)nc3ccccc23)c1	21.0	96.2*	-22.1	66.9	47.8	0.0	94.8*
CC1(C)C(=O)C=CC(=O)C(C)(C)C(=O)C=CC(=O)C(C)(C)C2=CC=C(O2)C(C)(C)C(=O)C=CC1=O	1.6	106.1*	-8.6	9.4	91.7*	46.4	99.8*
Cc1ccc(F)cc1-c1cc2nc(NCCCN(C)C)n(C)c(=O)c2s1	-6.3	70.0*	16.9	-23.0	.	3.3	48.3*
CC(=O)c1cccc(-c2ccnc3c2CC(C(=O)Nc2cccc(NS(C)(=O)=O)c2)O3)c1 (stereo not drawn)	28.1	58.6*	-1.1	73.3	.	-9.2	56.6*
N#C/C(=C/c1ccc(O)c(O)c1)C(=O)NCc1ccc(Cl)cc1	4.7	23.7	6.7	7.6	4.2	-15.5	.
CCCCCCOc1ccc(/C(C)=N/NC2=NCCN2)cc1	-1.7	108.0*	-19.4	9.5	-3.9	18.0	97.9*
CCn1cc(C(=O)O)c(=O)c2cc(F)c(N3CCN(S(=O)(=O)c4ccc(NC(=O)OC)cc4)CC3)cc21	-61.2	-46.9	-4.1	-24.5	-15.4	-8.5	.
Cc1cc(/C=C2\SC(=Nc3ccccc3)NC2=O)c(C)n1-c1ccc(S(N)(=O)=O)cc1	2.3	-4.7	-6.1	24.0	17.7	5.7	.
CC(=O)n1cc([C@H]2C=C(C(=O)NCc3ccccc3)O[C@@H](OCc3ccc(CO)cc3)C2)c2ccccc21	34.1	54.5*	-0.9	3.4	3.2	13.3	47.3*
C/C(=N\N=C(N)N)c1ccc(Cl)cc1Cl	-0.9	71.1*	-18.0	23.3	-8.7	-5.4	72.6*
Cc1cccc(C)c1NC(=O)CNC(=O)c1cn(-c2ccccc2)nc1-c1ccccc1	-5.6	-4.5	8.9	-8.2	4.8	-30.3	.
CNC(=O)c1[nH]cnc1C(=O)Nc1cccc(Cl)c1	-93.8	-150.6	-9.4	-6.4	-21.3	9.5	.
CN[C@H]1C[C@H]2c3[nH]c4ccc(-c5cccc(C)c5)cc4c3CCN2C[C@H]1[C@H](C)O	34.0	89.8*	-14.9	-29.9	.	25.2	98.0*
COc1ccc2nc(Cl)cc(Cl)c2c1	13.9	-6.8	-9.0	15.8	-5.5	-1.3	.
COc1ccc(-c2nc3ccccc3s2)cc1O	40.0	55.1*	-53.5*	60.9	45.8	-9.8	36.7
O=C(Nc1ccc(Cl)c(Cl)c1)c1ccc(Cl)c(Cl)c1	-272.4	-127.0	-3.4	-44.8	-50.5	-1.6	.
O=c1c2c3c(sc2nc(N2CCNCC2)n1CCc1ccccc1)CCCCC3	-19.5	105.4*	-15.5	13.6	68.8*	7.2	96.0*
CN(C)S(=O)(=O)c1ccc(-c2csc(N/N=C/c3ccc(O)cc3)n2)cc1	23.3	96.0*	-9.4	26.8	72.2*	82.4*	98.5*
O=C(N1CCCCC1)N1CCN(C(c2ccccc2)c2ccccc2)CC1	17.2	18.6	11.6	-4.1	0.8	7.1	.
SMILES	HIF-2a inh	Peg3 prom inh-1	KKLEB cytotox	Shn3 inh set2	TRPM1 prom inh	CF NFkB block	Peg3 prom inh-2
Cc1ccc(NC(=O)c2ncn(CCCNCC3CCCO3)n2)cc1C (stereo not drawn)	-6.3	5.8	16.3	-30.8	-11.1	-16.0	.
CC(C)c1ccc(-c2nc3ccccc3s2)cc1	77.3*	72.1*	-79.1*	88.0*	92.1*	21.0	83.1*
Cc1ccc(-c2cc(-c3ccccc3)c(C#N)c(Br)n2)cc1	11.4	6.2	-4.9	8.5	-0.2	3.7	.
CC1(C(=O)Nc2ccc3ccccc3c2)CCC(=O)N1CCc1c[nH]c2ccccc12 (stereo not drawn)	20.9	28.2	0.3	11.4	.	0.2	.
O=C(C[n+]1ccc(-c2cc(C(=O)Nc3cccc(C(F)(F)F)c3)c3ccccc3n2)cc1)c1cccc([N+](=O)[O-])c1	17.3	88.8*	-4.2	8.9	-1.1	10.8	61.6*
CCN1CCc2nc3ccccc3c(C(=O)Nc3ccc(NC(C)=O)cc3)c2C1	12.9	13.5	-12.7	6.5	8.8	-0.3	.
COc1ccc2c(c1OC)C(=O)N1c3ccccc3C(=O)N(c3ccccc3F)C21 (stereo not drawn)	7.2	61.6*	-87.3*	80.2	8.7	86.2*	44.6*
[O-]C(=C(C(=S)Nc1cccc2ccccc12)[n+]1ccccc1)c1ccc2c(c1)OCCO2	72.2*	53.8*	15.2	22.2	20.2	-20.9	21.1
O=C(Nc1cc(S(=O)(=O)N2CCOCC2)ccc1O)c1ccc(NS(=O)(=O)c2ccc(Cl)s2)cc1	25.0	0.5	-5.5	16.7	-1.7	-6.3	.
COc1cccc(/C=N/NC(=O)c2c(-c3ccccc3)noc2C)c1OC	11.6	-2.4	1.1	-8.4	4.9	-15.2	.
O=C1c2cccc3cccc(c23)C(=O)N1c1ccccn1	8.9	-13.3	2.0	15.6	0.6	-12.1	.
O=C(CCNC(=O)c1ccccc1Cl)NCCC1=CCCCC1	-39.3	-38.2	-3.9	-34.5	-24.9	-10.0	.
Cc1ccc(-c2c3c(nc4sc(C(N)=O)c(N)c24)CCC3)cc1	29.4	-143.9	0.6	8.1	4.1	13.5	.
